Laboratory results from the supplement of paper PMC7366291.
Structures can show the parent of a compound that is named as a salt. ± gives the standard deviation or the standard deviation of the averaged measurements.

Experiments:
Settings in all cases: 25 µM; exposure: 24-48 hpf
[1] = test system: Danio rerio Tg(wt1b:EGFP) embryo, pronephros; test: glomerular separation, fold change vs DMSO control; higher = glomeruli further apart (abnormal)
In short: (§1)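 From 24 to 48 hpf, at 28.5°C, dechorionated Tg(wt1b:EGFP) zebrafish embryos sat in HEPES-buffered E3 with 0.003% PTU carrying 25 μM compound and 0.5% DMSO. Their pronephroi were imaged dorsally in 96-well plates filled with agarose, using 470 nm light and 10 z-slices. A Fiji macro measured distances and angles between 16 reference points that were set manually on maximum projections, and any value more than 2 SD from its feature mean was excluded. Features are expressed as fold change relative to the mean of DMSO-treated embryos imaged on the same day.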

[2] = test system: Danio rerio Tg(wt1b:EGFP) embryo, pronephros; test: glomerular width (mean of left and right), fold change vs DMSO control; higher = wider glomerulus
In short: as §1

[3] = test system: Danio rerio Tg(wt1b:EGFP) embryo, pronephros; test: fraction of imaged embryos annotated as normal kidney; higher = less nephrotoxic; extreme values may be limits of the assay
In short: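 Dechorionated Tg(wt1b:EGFP) zebrafish embryos were incubated with 25 μM compound in 0.5% DMSO, 5 mM HEPES-buffered E3 and 0.003% PTU from 24 to 48 hpf at 28.5°C. Pronephroi were then imaged by widefield fluorescence, and the fraction of embryos per treatment assigned by hand to the normal-kidney category is given.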

[4] = test system: Danio rerio Tg(wt1b:EGFP) embryo, pronephros; test: pronephric angle neck segment to proximal convoluted tubule (mean of left and right), fold change vs DMSO control; higher = larger pronephric angle
In short: as §1

Compound	glomerular separation [1]	glomerular width [2]	fraction of imaged embryos annotated as normal kidney [3]	pronephric angle neck segment [4]
CN(C)CCn1nnnc1SCC1=C(C(=O)O)N2C(=O)[C@@H](NC(=O)Cc3csc(N)n3)[C@H]2SC1 [Cefotiam hydrochloride]	1.46 ± 0.87	0.929 ± 0.014	0.917	1.08 ± 0.14
Nc1ccc(C(=O)O)c(O)c1 [4-aminosalicylic acid]	0.608 ± 0.17	0.9604 ± 0.008	0.833	0.995 ± 0.018
CC1=C(/C=C/C(C)=C/C=C/C(C)=C\C(=O)O)C(C)(C)CCC1 [Isotretinoin]	4.83 ± 2.1	0.525 ± 0.021	0	1.69 ± 0.022
CC[C@H](C)[C@H](N)C1=N[C@H](C(=O)N[C@@H](CC(C)C)C(=O)N[C@H](CCC(=O)O)C(=O)N[C@H](C(=O)N[C@H]2CCCCNC(=O)[C@H](CC(N)=O)NC(=O)[C@@H](CC(=O)O)NC(=O)[C@H](Cc3cnc[nH]3)NC(=O)[C@@H](Cc3ccccc3)NC(=O)[C@H]([C@@H](C)CC)NC(=O)[C@@H](CCCN)NC2=O)[C@@H](C)CC)CS1 [Bacitracin]	0.822 ± 0.28	0.912 ± 0.019	1	1.01 ± 0.013
C/C(=C\C(=O)OCCCCCCCCC(=O)O)C[C@@H]1OC[C@H](C[C@@H]2O[C@H]2[C@@H](C)[C@H](C)O)[C@@H](O)[C@H]1O [Mupirocin]	0.88 ± 0.41	1.01 ± 0.013	0.75	0.985 ± 0.046
CCn1cc(C(=O)O)c(=O)c2cnc(N3CCNCC3)nc21 [Pipemidic acid]	0.919 ± 0.32	1.05 ± 0.013	0.75	0.9737 ± 0.0064
O=C1c2ccccc2C(=O)C1c1ccccc1 [Phenindione]	1.02 ± 0.37	1.07 ± 0.052	0.75	0.919 ± 0.013
CC(COc1ccccc1)NC(C)C(O)c1ccc(O)cc1 (stereo unspecified) [Isoxsuprine hydrochloride]	1.07 ± 0.26	1.08 ± 0.024	1	0.928 ± 0.029
Nc1ccc(/N=N/c2ccccc2)c(N)n1 [Phenazopyridine hydrochloride]	1.27 ± 0.52	0.979 ± 0.025	0.583	1.101 ± 0.01
COc1ccc(C(=O)CC(=O)c2ccc(C(C)(C)C)cc2)cc1 [Avobenzone]	0.991 ± 0.29	1.05 ± 0.063	0.667	1.005 ± 0.0096
NNCCc1ccccc1 [Phenelzine sulfate]	0.964 ± 0.27	1.04 ± 0.016	0.833	0.93 ± 0.067
CCCN(CCC)CCc1cccc2c1CC(=O)N2 [Ropinirole hydrochloride]	1.34 ± 0.63	0.908 ± 0.044	0.75	0.991 ± 0.037
Cc1cc(-n2c(=O)[nH]c(=O)n(C)c2=O)ccc1Oc1ccc(SC(F)(F)F)cc1 [Toltrazuril]	1.34 ± 0.62	0.8688 ± 0.0053	0.5	1.09 ± 0.045
CCN1CCC[C@H]1CNC(=O)c1c(O)c(Cl)cc(Cl)c1OC [Raclopride]	1.26 ± 0.47	0.903 ± 0.033	0.917	1.02 ± 0.12
CCN(CC)CCN[C@@H](C(=O)OCCC(C)C)c1ccccc1 [Camylofine chlorhydrate]	0.973 ± 0.34	1.02 ± 0.018	0.75	0.977 ± 0.015
CC(=O)c1ccc2c(c1)N(CCCN(C)C)c1ccccc1S2 [Acetopromazine maleate salt]	0.953 ± 0.23	0.924 ± 0.071	1	0.969 ± 0.02
CC(N)C12CC3CC(CC(C3)C1)C2 (stereo unspecified) [Rimantadine Hydrochloride]	0.846 ± 0.35	0.967 ± 0.064	0.917	1.04 ± 0.04
Cc1ccc2c(c1)c1c3n2CCNC3CCC1 (stereo unspecified) [Pirlindole mesylate]	0.876 ± 0.33	1.07 ± 0.036	0.833	0.95 ± 0.0043
CCC(=O)O[C@@H](O[P@](=O)(CCCCc1ccccc1)CC(=O)N1C[C@H](C2CCCCC2)C[C@H]1C(=O)O)C(C)C [Fosinopril]	1.05 ± 0.44	1.01 ± 0.023	0.7	1.03 ± 0.013
COc1cc2c(cc1OC)C(=O)C(CC1CCN(Cc3ccccc3)CC1)C2 (stereo unspecified) [Donepezil hydrochloride]	0.812 ± 0.32	1.13 ± 0.082	0.833	0.9843 ± 0.0083
CCN1CCCC1CNC(=O)c1cc(S(N)(=O)=O)ccc1OC (stereo unspecified) [Sulpiride]	1.08 ± 0.28	1.02 ± 0.023	0.75	0.983 ± 0.032
OC(c1cc(C(F)(F)F)nc2c(C(F)(F)F)cccc12)C1CCCCN1 (stereo unspecified) [Mefloquine hydrochloride]	1.17 ± 0.51	1.01 ± 0.019	0.667	1.017 ± 0.0068
CN(C)CCC(c1ccc(Cl)cc1)c1ccccn1 (stereo unspecified) [Chlorpheniramine maleate]	1.56 ± 0.77	1.04 ± 0.042	0.667	0.969 ± 0.0027
CC(=O)[C@@]12O[C@](C)(c3ccccc3)O[C@@H]1C[C@H]1[C@@H]3CCC4=CC(=O)CC[C@]4(C)[C@H]3CC[C@@]12C [Algestone acetophenide]	1.76 ± 0.84	1.05 ± 0.047	0.5	1.02 ± 0.048
C[C@](N)(Cc1ccc(O)c(O)c1)C(=O)O [Methyldopa (L,-)]	1.03 ± 0.18	1.02 ± 0.081	0.909	1.001 ± 0.0027
COc1cc(C(=O)OCCCN2CCCN(CCCOC(=O)c3cc(OC)c(OC)c(OC)c3)CC2)cc(OC)c1OC [Dilazep dihydrochloride]	1 ± 0.36	0.986 ± 0.055	0.75	1.08 ± 0.089
CC(C)NC[C@H](O)COc1ccc(CC(N)=O)cc1 [(S)-(-)-Atenolol]	0.84 ± 0.24	0.918 ± 0.067	0.5	0.959 ± 0.08

Compound	glomerular separation [1]	glomerular width [2]	fraction of imaged embryos annotated as normal kidney [3]	pronephric angle neck segment [4]
Cc1cccc(Nc2ccncc2S(=O)(=O)NC(=O)NC(C)C)c1 [Torsemide]	1.12 ± 0.3	0.95 ± 0.015	1	0.905 ± 0.03
CC(=O)CCCCn1c(=O)c2c(ncn2C)n(C)c1=O [Pentoxifylline]	0.678 ± 0.2	0.971 ± 0.032	0.583	0.752 ± 0.033
NC(=O)N1c2ccccc2C=Cc2ccccc21 [Carbamazepine]	0.842 ± 0.19	0.99 ± 0.04	0.667	0.955 ± 0.025
CC(=O)O[C@]1(C(C)=O)CC[C@H]2[C@@H]3C=C(C)C4=CC(=O)CC[C@]4(C)[C@H]3CC[C@@]21C [Megestrol acetate]	1.27 ± 0.82	0.864 ± 0.029	0.917	0.9907 ± 0.0078
O=C1[C@H](CC[C@H](O)c2ccc(F)cc2)[C@@H](c2ccc(O)cc2)N1c1ccc(F)cc1 [Ezetimibe]	1.28 ± 0.36	1.01 ± 0.015	0.75	0.992 ± 0.059
O=C(NCC1CCCCN1)c1cc(OCC(F)(F)F)ccc1OCC(F)(F)F (stereo unspecified) [Flecainide acetate]	0.977 ± 0.32	1.03 ± 0.022	0.75	0.961 ± 0.023
CN(C)[C@@H]1C(O)=C(C(=O)NCNCCCC[C@H](N)C(=O)O)C(=O)[C@@]2(O)C(O)=C3C(=O)c4c(O)cccc4[C@@](C)(O)[C@H]3C[C@@H]12 [Lymecycline]	1.2 ± 0.48	0.916 ± 0.014	1	0.97 ± 0.023
Cn1c(=O)c2c(ncn2CCO)n(C)c1=O [Etofylline]	0.926 ± 0.37	0.951 ± 0.023	0.917	0.9776 ± 0.00038
Clc1ccc(CO/N=C(\Cn2ccnc2)c2ccc(Cl)cc2Cl)c(Cl)c1 [Oxiconazole Nitrate]	3.51 ± 1.1	0.623 ± 0.014	0	1.26 ± 0.03
Cc1onc(-c2ccccc2)c1-c1ccc(S(N)(=O)=O)cc1 [Valdecoxib]	0.816 ± 0.3	1.13 ± 0.019	0.917	0.9437 ± 0.0089
CCOc1ccc(Cc2nccc3cc(OCC)c(OCC)cc23)cc1OCC [Ethaverine hydrochloride]	0.975 ± 0.28	1.1 ± 0.081	0.583	0.989 ± 0.061
CC(C)c1nc(CN(C)C(=O)N[C@H](C(=O)N[C@@H](Cc2ccccc2)C[C@H](O)[C@H](Cc2ccccc2)NC(=O)OCc2cncs2)C(C)C)cs1 [Ritonavir]	1.18 ± 0.61	0.961 ± 0.094	1	1.02 ± 0.033
CN1[C@@H]2CC[C@H]1C[C@@H](OC(=O)c1c[nH]c3ccccc13)C2 [Tropisetron hydrochloride]	1.8 ± 0.91	1.02 ± 0.051	0.667	1.06 ± 0.067
C[C@]12CC[C@@H]3c4ccc(O)cc4CC[C@H]3[C@@H]1C[C@@H](O)[C@@H]2O [Estriol]	0.626 ± 0.2	1.03 ± 0.042	0.917	1.026 ± 0.0015
CC1(C)O[C@@H]2C[C@H]3[C@@H]4C[C@H](F)C5=CC(=O)CC[C@]5(C)[C@H]4[C@@H](O)C[C@]3(C)[C@]2(C(=O)CO)O1 [Flurandrenolide]	1.09 ± 0.49	1.08 ± 0.04	0.333	0.979 ± 0.1
C=CCN1CCCC1CNC(=O)c1cc2nn[nH]c2cc1OC (stereo unspecified) [Alizapride hydrochloride]	1.18 ± 0.37	0.924 ± 0.018	0.917	1.02 ± 0.049
Nc1ccc(C(=O)NCC(=O)O)cc1 [Aminohippuric acid]	0.88 ± 0.41	0.993 ± 0.03	0.917	0.991 ± 0.018
CNCCCC1c2ccccc2C=Cc2ccccc21 [Protriptyline hydrochloride]	0.765 ± 0.31	1.07 ± 0.027	0.75	0.973 ± 0.027
O=C(O)CCNC(=O)c1ccc(/N=N/c2ccc(O)c(C(=O)O)c2)cc1 [Balsalazide Sodium]	0.832 ± 0.29	1.03 ± 0.012	0.833	1.08 ± 0.012
CN1CCN(CC(=O)N2c3ccccc3C(=O)Nc3cccnc32)CC1 [Pirenzepine dihydrochloride]	1.19 ± 0.65	0.9891 ± 0.0015	0.75	1.03 ± 0.059
CC(NCCc1ccc(O)cc1)C(O)c1ccc(O)cc1 (stereo unspecified) [Ritodrine hydrochloride]	1.03 ± 0.28	0.952 ± 0.012	0.833	1.038 ± 0.0019
COC(=O)C1=C(C)NC(C)=C(C(=O)OC(C)C)C1c1cccc2nonc12 (stereo unspecified) [Isradipine]	4.38 ± 1.4	0.666 ± 0.037	0	1.007 ± 0.0069
CC(=O)OCC(=O)[C@@]1(O)[C@H](C)C[C@H]2[C@@H]3CCC4=CC(=O)C=C[C@]4(C)[C@@]3(F)[C@@H](O)C[C@@]21C [Dexamethasone acetate]	1 ± 0.25	1.252 ± 0.0072	1	1.02 ± 0.034
C[C@H](O)C(=O)Nc1c(I)c(C(=O)NC(CO)CO)c(I)c(C(=O)NC(CO)CO)c1I [Iopamidol]	0.92 ± 0.3	0.9773 ± 0.007	0.833	1.01 ± 0.038
CCN1C(=O)NC(c2ccccc2)C1=O (stereo unspecified) [Ethotoin]	0.796 ± 0.17	0.998 ± 0.037	0.917	0.942 ± 0.014
OCc1cc(C(O)CNCCCCCCOCCCCc2ccccc2)ccc1O (stereo unspecified) [Salmeterol]	5.53 ± 1.4	0.665 ± 0.017	0	1.65 ± 0.087
CCOc1nc2cccc(C(=O)O)c2n1Cc1ccc(-c2ccccc2-c2nnn[nH]2)cc1 [Candesartan]	0.996 ± 0.37	1.03 ± 0.023	0.917	1.01 ± 0.019
